The assay in a line: sensitizers of A549 cells to miR-34 induction, primary screen, imaging, A549 dox-inducible miR-34, nuclei and caspase counts (AID 1347080). Further: test concentration not given here. The settings on record: A549 miR-34 inducible, Hoechst nuclei count, 48 h.
Setting [1] is: stronger effect = lower value, cell number ratio, induced over uninduced.
The mark [2] stands for this setting: measured here: relative caspase fold change +Dox/-Dox.
[3] abbreviates: measured here: total cells with miR-34 induction, stronger effect = lower value.
The mark [4] stands for this setting: measured here: total cells without miR-34 induction.

The values below come from PubChem BioAssay.

Active and inactive are the calls of the source.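 How the source made its calls: active means compounds whose cell count with miR-34 switched on is under 0.7 times the count with it off; inactive means the rest.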

For `CC(C)=CCC/C(C)=C/CC/C(C)=C/CC[C@]1(C)CCc2c(C)c(O)c(C)c(C)c2O1`, the fold change was 0.928 (inactive) under setting [1] and 0.656 under setting [2]. Besides, the cell count is 5490 under setting [3] and 5920 under setting [4].

Consider `CC(C)=CCC/C(C)=C/CC/C(C)=C/CC[C@]1(C)CCc2cc(O)cc(C)c2O1`, for which the fold change runs as follows: under setting [1], 0.922 (inactive); under setting [2], 1.06. In addition, the cell count reads like this: under setting [3], 5270; under setting [4], 5720.

As to `CCCCC[C@H](O)/C=C/[C@H]1C=CC(=O)[C@@H]1CCCCCCC(=O)OCC`, the fold change was 0.941 (inactive) under setting [1] and 1.83 under setting [2]. Besides, the cell count is, setting by setting: under setting [3], 5280; under setting [4], 5620.

`O=P(O)(O)OC1[C@H](OP(=O)(O)O)[C@H](O)C(O)[C@H](O)[C@H]1OP(=O)(O)O` (some centres undefined): the fold change is, setting by setting: under setting [1], 0.94 (inactive); under setting [2], 1.1. The cell count by setting is: under setting [3], 5720; under setting [4], 6080.

As for `O=C(O)CCC/C=C\C[C@@H]1[C@@H](/C=C/C(=O)COc2cccc(C(F)(F)F)c2)[C@H](O)C[C@@H]1O`, the fold change by setting is: under setting [1], 0.949 (inactive); under setting [2], 0.381. The cell count by setting is: under setting [3], 6020; under setting [4], 6340.

Take `CCCCC[C@H](O)/C=C/[C@@H]1[C@H]2C/C=C\CCCC(=O)O[C@@H]1C[C@@H]2O`: the fold change runs as follows: under setting [1], 0.912 (inactive); under setting [2], 0.907. In addition, the cell count by setting is: under setting [3], 5380; under setting [4], 5900.

Regarding `CCCCC/C=C/C=C1/C=CC(=O)[C@@H]1CCCCCCC(=O)O`, the fold change was 1.71 (inactive) under setting [1] and 0.938 under setting [2]. Also, the cell count reads like this: under setting [3], 5570; under setting [4], 3250.

Take `CCCCC1C(=O)CC[C@H]2[C@@H]1CC(=O)[C@@H]2CCCCCCC(=O)O` (some centres undefined): the fold change under setting [1] was 0.957 (inactive) and the fold change under setting [2] stood at 0.967. Besides, the cell count under setting [3] was 5230 and the cell count under setting [4] amounted to 5460.

As to `CCCCCCCC/C=C\CCCCCCCC(=O)c1nc2ncccc2o1`, the fold change is 0.938 (inactive) under setting [1] and 0.974 under setting [2]. Further, the cell count was 5390 under setting [3] and 5740 under setting [4].

Turning to `C=C1C[C@H](O)[C@H](C/C=C\CCCC(=O)O)[C@H]1/C=C/[C@@H](O)CCCCC`, the fold change is, setting by setting: under setting [1], 0.988 (inactive); under setting [2], 1.72. In addition, the cell count worked out at 5940 under setting [3] and 6010 under setting [4].

On to `CC(C)(C)C(=O)Nc1ccccc1`, for which the fold change reads like this: under setting [1], 0.896 (inactive); under setting [2], 1.18. The cell count is, setting by setting: under setting [3], 5080; under setting [4], 5670.

With `O=C(NCCN1CCC(n2c(=O)[nH]c3cc(Cl)ccc32)CC1)c1ccc(F)cc1`, the fold change was 0.968 (inactive) under setting [1] and 1.46 under setting [2]. In addition, the cell count worked out at 6040 under setting [3] and 6240 under setting [4].

Consider `CCCCCCCCCCCCCCC(=O)N[C@H]1CCOC1=O`, for which the fold change under setting [1] was 0.982 (inactive) and the fold change under setting [2] is 1.59. In addition, the cell count runs as follows: under setting [3], 5560; under setting [4], 5660.

In the case of `CCCCCCCC/C=C\CCCCCCCC(=O)NCCS(=O)(=O)O`, the fold change reads like this: under setting [1], 0.992 (inactive); under setting [2], 0.63. The cell count reads like this: under setting [3], 6150; under setting [4], 6200.

Regarding `CCC(O)/C=C/C=O` (centres undefined), the fold change is 0.941 (inactive) under setting [1] and 1.21 under setting [2]. Moreover, the cell count was 5860 under setting [3] and 6230 under setting [4].

Consider `CCCCN=C(N)NO`, for which the fold change is 1.06 (inactive) under setting [1] and 1.14 under setting [2]. In addition, the cell count under setting [3] was 6280 and the cell count under setting [4] turned out to be 5930.

As for `COc1cc(/C=C/C(=O)N2CCCCCC2)cc(OC)c1OC`, the fold change was 0.968 (inactive) under setting [1] and 0.988 under setting [2]. Also, the cell count under setting [3] was 7660 and the cell count under setting [4] was determined as 7910.

With `CCCCCCCCCCCCCCCCOC[C@H](COP(=O)([O-])OCC[N+](C)(C)C)SC(=O)CCCCCC`, the fold change is 0.987 (inactive) under setting [1] and 1.56 under setting [2]. Besides, the cell count stood at 5880 under setting [3] and 5950 under setting [4].

`CC(C)(C)OC(=O)N1CCC(OCc2nc(-c3ccncc3)no2)CC1`: the fold change by setting is: under setting [1], 1.03 (inactive); under setting [2], 0.58. In addition, the cell count by setting is: under setting [3], 5600; under setting [4], 5430.

For `CCCCC[C@H](O)/C=C/[C@H]1OC(O)C[C@H](O)[C@@H]1CCCCCCC(=O)O` (some centres undefined), the fold change runs as follows: under setting [1], 1.03 (inactive); under setting [2], 1.26. Further, the cell count reads like this: under setting [3], 5640; under setting [4], 5470.

Regarding `Cc1nc(-c2ccc(C(F)(F)F)cc2)sc1C(=O)NCc1ccc(OC(C)(C)C(=O)O)cc1`, the fold change by setting is: under setting [1], 0.946 (inactive); under setting [2], 0.5. In addition, the cell count runs as follows: under setting [3], 5220; under setting [4], 5520.

Turning to `C/C(O)=C1\C(=O)[C@@H]2[C@H]3c4c[nH]c5cccc(c45)C[C@H]3C(C)(C)N2C1=O`, the fold change under setting [1] was 1.02 (inactive) and the fold change under setting [2] came out at 0.893. Further, the cell count was determined as 2150 under setting [3] and 2100 under setting [4].

Consider `CCCCC[C@H](O)/C=C/[C@H]1C(=O)C[C@H](O)[C@@H]1C/C=C\CCCC(=O)OCC(O)CO` (some centres undefined), for which the fold change reads like this: under setting [1], 1.06 (inactive); under setting [2], 1.71. Besides, the cell count was 6090 under setting [3] and 5740 under setting [4].

Take `CN(C)C(=O)CCSC(SCCC(=O)O)c1cccc(/C=C/c2ccc3ccc(Cl)cc3n2)c1` (centres undefined): the fold change under setting [1] was 1 (inactive) and the fold change under setting [2] amounted to 1.76. In addition, the cell count reads like this: under setting [3], 5360; under setting [4], 5340.

As to `CC(C)CC[C@@H](O)[C@@H](C)C1CCC2C3CC=C4C[C@@H](O)CC[C@]4(C)C3CC[C@@]21C` (some centres undefined), the fold change is, setting by setting: under setting [1], 0.933 (inactive); under setting [2], 1.03. The cell count under setting [3] worked out at 5170 and the cell count under setting [4] came out at 5530.

`CCCCC[C@H](O)/C=C/[C@H]1C2CC(CO2)[C@@H]1C/C=C\CCCC(=O)O` (some centres undefined): the fold change runs as follows: under setting [1], 0.956 (inactive); under setting [2], 0.835. Besides, the cell count runs as follows: under setting [3], 5400; under setting [4], 5650.

Take `O=C1C[C@@H]2[C@@H](/C=C/[C@@H](O)COc3cccc(C(F)(F)F)c3)[C@H](O)C[C@@H]2O1`: the fold change runs as follows: under setting [1], 0.96 (inactive); under setting [2], 1.35. Moreover, the cell count runs as follows: under setting [3], 5650; under setting [4], 5880.

As to `CCCCC/C=C\C=C1\C(=O)CC[C@@H]1C/C=C\CCCC(=O)O`, the fold change is 0.94 (inactive) under setting [1] and 0.792 under setting [2]. For the same compound, the cell count by setting is: under setting [3], 5640; under setting [4], 6000.

Take `COc1cc2c3cc1Oc1c(OC)c(OC)cc4c1[C@@H](Cc1ccc(OC(=O)c5ccc([N+](=O)[O-])cc5)c(c1)Oc1ccc(cc1)C[C@@H]3N(C)CC2)N(C)CC4`: the fold change under setting [1] was 1.06 (inactive) and the fold change under setting [2] is 0.897. Further, the cell count by setting is: under setting [3], 2050; under setting [4], 1940.

For `CCCCC[C@H](O)/C=C/[C@H]1[C@H](O)CC(=O)[C@@H]1CC(=O)CCCCC(=O)O`, the fold change runs as follows: under setting [1], 0.96 (inactive); under setting [2], 1.25. In addition, the cell count is, setting by setting: under setting [3], 6410; under setting [4], 6680.

Turning to `CN(C)c1cc(NC(=O)CNC(C)(C)C)c(O)c2c1C[C@H]1C[C@@H]3C(C(=O)C(C(N)=O)=C(O)[C@H]3N(C)C)C(=O)C1=C2O` (some centres undefined), the fold change reads like this: under setting [1], 0.886 (inactive); under setting [2], 0.781. Further, the cell count is, setting by setting: under setting [3], 8740; under setting [4], 9860.
